Measurements reported in paper PMC5540273 (PLoS ONE, 2017).

Tests used:
Conditions in all cases: concentration: 1 μM, replicates: in singlicate; n = 1
INSR = tested on: INSR
IRAK1 = tested on: IRAK1
IRAK3 = tested on: IRAK3
IRAK4 = tested on: IRAK4
ITK = tested on: ITK
[1] = tested on: JAK1(JH1domain-catalytic)
[2] = tested on: JAK1(JH2domain-pseudokinase)
[3] = tested on: JAK2(JH1domain-catalytic)
[4] = tested on: JAK3(JH1domain-catalytic)
JNK1 = tested on: T1, JNK1
T1 construct: gene MAPK8

JNK2 = tested on: T2, JNK2
T2 construct: gene MAPK9

JNK3 = tested on: T3, JNK3
T3 construct: gene MAPK10

KIT-autoinhibited = tested on: KIT-autoinhibited
KIT = tested on: KIT
LATS1 = tested on: LATS1
LATS2 = tested on: LATS2
LCK = tested on: LCK
LIMK1 = tested on: LIMK1
LIMK2 = tested on: LIMK2
LKB1 = tested on: T4, LKB1
T4 construct: gene STK11
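Further: KINOMEscan kinase panel screen.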

Compound | %Inh (INSR) [%] | %Inh (IRAK1) [%] | %Inh (IRAK3) [%] | %Inh (IRAK4) [%] | %Inh (ITK) [%] | %Inh [1] [%] | %Inh [2] [%] | %Inh [3] [%] | %Inh [4] [%] | %Inh (JNK1) [%] | %Inh (JNK2) [%] | %Inh (JNK3) [%] | %Inh (KIT-autoinhibited) [%] | %Inh (KIT) [%] | %Inh (LATS1) [%] | %Inh (LATS2) [%] | %Inh (LCK) [%] | %Inh (LIMK1) [%] | %Inh (LIMK2) [%] | %Inh (LKB1) [%]
COc1ccc(Nc2nccc(N3CCC(NS(=O)(=O)c4ccc(NC(C)=O)cc4)C3)n2)cc1 (stereo not drawn) [GSK1379729] | 4 | 0 | 17 | 57 | 19 | 66 | 0 | 95.6 | 5 | 20 | 0 | 0 | 0 | 9 | 0 | 0 | 23 | 14 | 10 | 0
Cl.c1ccc(Cn2cnc3cc(Nc4ncnc5ccccc45)ccc32)cc1 [GW272142] | 0 | 26 | 0 | 15 | 7 | 4 | 0 | 0 | 0 | 13 | 7 | 0 | 4 | 0 | 0 | 0 | 25 | 0 | 4 | 0
Nc1ncnc2c1ncn2-c1cccc2ccccc12 [SKF-97184] | 0 | 27 | 0 | 0 | 0 | 1 | 33 | 54 | 19 | 15 | 0 | 0 | 20 | 8 | 18 | 0 | 0 | 0 | 0 | 92.8
COc1cc(Nc2ccnc3ccc(C(F)(F)F)cc23)cc(OC)c1OC [GW577382] | 10 | 22 | 6 | 2 | 9 | 8 | 0 | 9 | 100 | 39 | 48 | 29 | 0 | 19 | 0 | 0 | 68 | 18 | 0 | 0
COc1ccc(-n2cnc3c(N)ncnc32)cc1 [SKF-97236] | 52 | 0 | 12 | 7 | 7 | 5 | 68 | 31 | 27 | 12 | 0 | 0 | 2 | 94.2 | 25 | 34 | 31 | 2 | 0 | 0
CN(C)c1cc(-c2ccc3c(N)n[nH]c3c2)nc(N)n1 [GSK2219329] | 0 | 0 | 0 | 0 | 6 | 6 | 7 | 0 | 0 | 0 | 11 | 4 | 81 | 7 | 0 | 2 | 17 | 0 | 14 | 0
CCc1nc(-c2cccc(C)c2)c(-c2ccncc2)s1 | 0 | 0 | 0 | 0 | 4 | 0 | 41 | 1 | 0 | 57 | 76 | 90.3 | 0 | 42 | 4 | 0 | 24 | 0 | 0 | 35
Fc1cccc(CSc2nnc(-c3ccc4c(c3)CCO4)o2)c1 | 23 | 21 | 6 | 100 | 16 | 11 | 0 | 0 | 3 | 8 | 4 | 4 | 6 | 5 | 20 | 31 | 0 | 0 | 0 | 16
COc1ccc(-c2cc3c(C)nc(N)nc3n([C@H]3CC[C@H](O)CC3)c2=O)cn1 | 0 | 0 | 0 | 0 | 0 | 0 | 0 | 0 | 0 | 0 | 0 | 0 | 0 | 0 | 0 | 7 | 0 | 0 | 0 | 0
Cn1c(=O)c(F)c(Nc2ccc(I)cc2F)c2c(=O)n(OC[C@H](O)CO)cnc21 | 5 | 0 | 0 | 0 | 3 | 2 | 14 | 9 | 1 | 18 | 0 | 0 | 0 | 7 | 18 | 0 | 1 | 14 | 26 | 0
Cc1ccc(-c2ccc3c(ccc4sc5c(c43)NC[C@@H](C)N=C5N(C)C)n2)cn1 | 0 | 0 | 0 | 0 | 0 | 0 | 0 | 0 | 0 | 4 | 0 | 0 | 0 | 0 | 0 | 18 | 0 | 0 | 0 | 0
Nc1n[nH]c2nnc(-c3ccccc3)c(-c3ccccc3)c12 [GW554060] | 3 | 12 | 9 | 19 | 12 | 21 | 0 | 10 | 0 | 19 | 23 | 15 | 0 | 18 | 0 | 4 | 14 | 6 | 11 | 0
COc1cccc(C2=C(Nc3cccc(C(=O)O)c3)C(=O)NC2=O)c1 [SB-390770] | 0 | 0 | 7 | 0 | 1 | 1 | 2 | 33 | 94.7 | 22 | 24 | 17 | 0 | 0 | 0 | 0 | 37 | 0 | 10 | 0
CCC(=O)c1c(-c2ccccc2)c2cc(Cl)ccc2c(=O)n1Cc1ccc(C(=O)O)cc1 | 0 | 0 | 0 | 0 | 12 | 9 | 0 | 0 | 0 | 95.2 | 93.4 | 94.6 | 0 | 39 | 2 | 0 | 0 | 2 | 0 | 1
FC(F)(F)c1ccc(-c2ncn(CCCN3CCOCC3)c2-c2ccncc2)cc1 [SB-217780] | 0 | 0 | 10 | 0 | 9 | 0 | 0 | 27 | 0 | 55 | 53 | 55 | 0 | 20 | 0 | 27 | 0 | 0 | 0 | 23
COC(=O)c1c(-c2ccccc2)c2cc(Br)ccc2c(=O)n1Cc1ccc(S(C)(=O)=O)cc1 | 13 | 19 | 32 | 18 | 30 | 19 | 0 | 6 | 0 | 97.2 | 98.8 | 98.6 | 6 | 54 | 31 | 30 | 0 | 0 | 0 | 0
Nc1nccc2scc(-c3ccc4c(c3)CCN4C(=O)Cc3ccccc3)c12 [GSK2576924] | 0 | 0 | 0 | 0 | 4 | 19 | 0 | 4 | 0 | 0 | 10 | 0 | 5 | 74 | 0 | 0 | 11 | 3 | 14 | 9
O=C(Nc1n[nH]c2nc(-c3ccccc3)c(Cl)cc12)C1CC1 [SB-734909] | 31 | 26 | 23 | 24 | 0 | 14 | 22 | 13 | 0 | 56 | 32 | 29 | 0 | 51 | 0 | 24 | 3 | 9 | 12 | 37
